Test results published in PubChem BioAssay (NCATS).
Unmarked numbers belong to inactive results. Inconclusive results are not listed. Entries that show only a call come without a potency. Activity calls are given as the source filed them. Unless noted, calls follow the shape of the dose curve; as a rule, active = well fitted curve in the direction sought with a large enough effect; inconclusive = small, poorly fitted or top-dose-only effect, or another doubt; inactive = no such curve, though single readings can be large; an effect the other way counts as inactive or inconclusive.

Legend:
[1] = target: Glucocorticoid receptor (Homo sapiens) (UniProt P04150); assay: GR-GFP Redistribution (AID 450;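 active = compounds whose dose series gives a full or clear partial fitted curve of increased nuclear translocation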; also: potency is read from the fitted curve at half-maximal effect); details: U2OS GR-GFP nuclear translocation, laser cytometry, 2 h
Sequence of Glucocorticoid receptor (Homo sapiens) (P04150 whole entry, looked up, the tested form may be a part): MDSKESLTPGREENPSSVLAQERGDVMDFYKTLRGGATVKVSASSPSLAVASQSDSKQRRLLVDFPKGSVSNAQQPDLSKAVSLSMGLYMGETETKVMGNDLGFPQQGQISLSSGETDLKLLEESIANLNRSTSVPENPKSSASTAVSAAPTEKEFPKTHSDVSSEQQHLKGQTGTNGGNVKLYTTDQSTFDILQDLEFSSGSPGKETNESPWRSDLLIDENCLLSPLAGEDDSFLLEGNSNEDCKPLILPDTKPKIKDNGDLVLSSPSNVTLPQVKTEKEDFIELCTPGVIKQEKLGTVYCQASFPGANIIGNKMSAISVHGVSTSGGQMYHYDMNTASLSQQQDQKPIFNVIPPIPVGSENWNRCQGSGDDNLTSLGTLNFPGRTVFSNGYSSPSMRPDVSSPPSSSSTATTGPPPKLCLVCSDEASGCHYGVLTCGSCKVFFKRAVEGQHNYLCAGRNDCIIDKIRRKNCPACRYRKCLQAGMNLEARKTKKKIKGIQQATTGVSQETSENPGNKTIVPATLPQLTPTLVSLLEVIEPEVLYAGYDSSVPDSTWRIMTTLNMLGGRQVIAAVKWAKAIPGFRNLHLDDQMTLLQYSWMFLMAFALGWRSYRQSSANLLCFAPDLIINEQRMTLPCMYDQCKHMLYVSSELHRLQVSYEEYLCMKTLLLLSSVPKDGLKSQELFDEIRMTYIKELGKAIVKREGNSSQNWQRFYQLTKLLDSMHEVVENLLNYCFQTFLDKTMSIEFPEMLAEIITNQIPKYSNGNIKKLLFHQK

[2] = target: Glucocorticoid receptor (Homo sapiens) (UniProt P04150); assay: GR-EFC Redistribution (AID 451; calls by dose curve; also: potency is read from the fitted curve at half-maximal effect); details: CHO-K1 GR-EFC translocation, beta-gal luminescence, 2 h
Outline: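 Translocation of GR-ED fusion to nuclear EA restores b-gal, read by luminescence after 1 h room-temperature detection. Engineered CHO-K1 biosensor cells, 1,000/well, exposed 2 h at 37 C to titrations up to 46 uM final.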

[3] = target: Mitogen-activated protein kinase 10 (Mus musculus) (UniProt Q61831); assay: JNK3 AlphaScreen Assay (AID 530; active = well fitted curve in either direction with a large enough effect, not every such curve was filed as active;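 also: kinase came from lysate of stimulated human HepG2 cells; signal reports phosphorylation of biotinylated GST-cJun 1-79 at Ser73 with 10 µM ATP; series mostly up to about 57 µM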)
Outline: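 Kinase buffer: 20 mM Tris-HCl pH 7.6, 10 mM MgCl2, 1 mM DTT, 0.1 mM Na3VO4, 0.01% Tween-20; ATP 10 uM. Substrate biotin-GST-cJun(1-79), enzyme from activated HepG2 lysates. Detection by Ser73 phospho-antibody AlphaScreen.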

[4] = target: Guanine nucleotide-binding protein G(i) subunit alpha-1 (Homo sapiens) (UniProt P63096); assay: qHTS Assay for Inhibitors of RGS12 GoLoco Motif Activity (Green Fluorophore) (AID 879);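 also: negative values mean loss of peptide binding seen as reduced polarization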
Sequence of Guanine nucleotide-binding protein G(i) subunit alpha-1 (Homo sapiens) (P63096 whole entry, looked up): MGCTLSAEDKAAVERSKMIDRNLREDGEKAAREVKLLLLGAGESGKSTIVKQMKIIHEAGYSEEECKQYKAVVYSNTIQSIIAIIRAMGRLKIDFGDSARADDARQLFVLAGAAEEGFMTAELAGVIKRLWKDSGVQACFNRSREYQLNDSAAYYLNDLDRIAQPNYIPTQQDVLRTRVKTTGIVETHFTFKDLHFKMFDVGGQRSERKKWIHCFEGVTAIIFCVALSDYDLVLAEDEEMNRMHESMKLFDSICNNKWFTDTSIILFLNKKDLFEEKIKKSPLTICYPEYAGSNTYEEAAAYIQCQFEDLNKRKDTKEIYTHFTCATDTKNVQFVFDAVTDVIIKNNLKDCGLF
Outline: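 A drop in FITC polarization marked displacement of the FITC-tagged RGS12 GoLoco peptide (10 nM) from Gαi1 (50 nM). Compounds were incubated 10 min at room temperature in Tris pH 7.5 buffer containing 150 mM NaCl, 0.1 mM GDP and 0.05% NP40; unlabeled peptide titration served as control.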

[5] = qHTS Assay for Identification of Small Molecule Antagonists for Thrombopoietin (TPO) Signaling Pathway (AID 918); details: TPO-dependent cell signaling reporter, antagonist mode; also: potency is read from the fitted curve at half-maximal effect; nearly all actives have a fitted effect of over 60% in size
Outline: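 Luminescence read-out: GPIIb-promoter luciferase in Ba/F3 cells carrying human TPO receptor. Compounds added with 26 pM TPO (EC50), 24 hrs, 37 C, 5% CO2; cells deprived of IL-3 overnight beforehand. Inhibition of signal scored.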

[6] = target: Muscarinic acetylcholine receptor M1 (Rattus norvegicus) (UniProt P08482); assay: qHTS Assay for Antagonists of Acetylcholine Muscarinic M1 Receptor: Kinetic Measurement of Intracellular Calcium Response (AID 943);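 also: Fluo-4 calcium signal as peak divided by basal fluorescence over 4 min; series mostly up to about 35 µM; nearly all actives have a fitted effect of over 75% in size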
Sequence of Muscarinic acetylcholine receptor M1 (Rattus norvegicus) (P08482 whole entry, looked up): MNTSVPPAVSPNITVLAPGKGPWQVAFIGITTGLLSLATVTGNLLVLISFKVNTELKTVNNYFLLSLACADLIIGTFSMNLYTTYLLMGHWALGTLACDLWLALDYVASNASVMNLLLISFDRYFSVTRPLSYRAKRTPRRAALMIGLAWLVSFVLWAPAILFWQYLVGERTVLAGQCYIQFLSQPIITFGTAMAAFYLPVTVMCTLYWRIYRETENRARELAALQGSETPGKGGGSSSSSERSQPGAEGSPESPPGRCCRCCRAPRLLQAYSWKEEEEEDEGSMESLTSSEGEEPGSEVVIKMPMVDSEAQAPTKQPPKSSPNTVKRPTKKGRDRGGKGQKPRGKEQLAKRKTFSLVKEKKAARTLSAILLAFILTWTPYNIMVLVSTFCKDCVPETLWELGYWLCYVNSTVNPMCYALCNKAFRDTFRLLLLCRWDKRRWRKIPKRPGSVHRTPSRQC
Outline: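 Read-out: peak over basal Fluo-4 fluorescence, kinetic at 1 Hz for 4 min after EC80 carbachol (100 nM final). Rat M1-CHO cells, dye loaded 1 h at 37C, compound added 10 min before agonist.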

[7] = target: Pyruvate kinase (Leishmania mexicana) (UniProt Q27686); assay: qHTS Validation Assay for Inhibitors of Leishmania Mexicana Pyruvate Kinase (AID 945)
Sequence of Pyruvate kinase (Leishmania mexicana) (Q27686 2-499 E452W): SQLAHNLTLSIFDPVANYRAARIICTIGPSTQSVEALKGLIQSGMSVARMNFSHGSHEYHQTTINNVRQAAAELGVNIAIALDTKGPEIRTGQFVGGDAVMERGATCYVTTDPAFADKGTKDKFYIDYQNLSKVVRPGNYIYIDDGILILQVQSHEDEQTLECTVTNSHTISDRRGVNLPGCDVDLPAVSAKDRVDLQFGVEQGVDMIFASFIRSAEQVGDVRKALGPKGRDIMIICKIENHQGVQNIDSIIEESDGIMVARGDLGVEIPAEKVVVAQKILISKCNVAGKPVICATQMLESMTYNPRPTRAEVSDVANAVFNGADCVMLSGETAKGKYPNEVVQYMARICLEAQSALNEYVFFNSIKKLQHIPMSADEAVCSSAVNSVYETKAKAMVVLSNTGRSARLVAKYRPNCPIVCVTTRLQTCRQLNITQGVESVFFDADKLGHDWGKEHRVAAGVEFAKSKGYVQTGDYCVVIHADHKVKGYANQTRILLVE
Outline: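 Eight-point qHTS titrations; enzyme 0.2 nM LmPYK (E451W mutant); substrates 0.5 mM PEP, 0.1 mM ADP; 7 mM MgCl2; 1 h room temperature; PKLight luminescence normalized to neutral control.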

[8] = target: Pyruvate kinase PKM (Homo sapiens) (UniProt P14618); assay: qHTS Assay for Activators of Human Muscle Pyruvate Kinase (AID 954; active = well fitted curve in the direction sought with a large enough effect, not every such curve was filed as active)
Sequence of Pyruvate kinase PKM (Homo sapiens) (P14618 whole entry, looked up): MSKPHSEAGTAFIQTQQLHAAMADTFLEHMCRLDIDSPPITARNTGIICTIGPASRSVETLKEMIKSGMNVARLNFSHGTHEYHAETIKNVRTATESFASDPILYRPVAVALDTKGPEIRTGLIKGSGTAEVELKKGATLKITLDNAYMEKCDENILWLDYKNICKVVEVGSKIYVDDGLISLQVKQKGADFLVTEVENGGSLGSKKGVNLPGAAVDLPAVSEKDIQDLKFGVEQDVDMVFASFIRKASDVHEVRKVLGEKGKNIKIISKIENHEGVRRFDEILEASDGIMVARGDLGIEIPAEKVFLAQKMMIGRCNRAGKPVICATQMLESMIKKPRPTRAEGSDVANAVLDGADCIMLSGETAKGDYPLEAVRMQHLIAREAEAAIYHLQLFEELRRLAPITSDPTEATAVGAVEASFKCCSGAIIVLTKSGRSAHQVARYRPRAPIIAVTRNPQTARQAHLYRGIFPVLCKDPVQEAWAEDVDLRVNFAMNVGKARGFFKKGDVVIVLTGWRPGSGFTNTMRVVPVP
Outline: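 Compound pinned into substrate mix (0.5 mM PEP, 0.1 mM ADP), then 0.1 nM PKM2 added; 1 h, RT. Stop/detection luciferase reagent added, luminescence read. Normalized to no-inhibition and no-enzyme or reference-inhibitor controls.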

[9] = target: Alpha-galactosidase (Coffea arabica) (UniProt Q42656); assay: Counterscreen for Glucocerebrosidase Inhibitors: qHTS Assay for Coffee Bean alpha-Galactosidase at pH 4.5 (AID 957); also: series mostly up to about 77 µM
Sequence of Alpha-galactosidase (Coffea arabica) (Q42656 whole entry, looked up): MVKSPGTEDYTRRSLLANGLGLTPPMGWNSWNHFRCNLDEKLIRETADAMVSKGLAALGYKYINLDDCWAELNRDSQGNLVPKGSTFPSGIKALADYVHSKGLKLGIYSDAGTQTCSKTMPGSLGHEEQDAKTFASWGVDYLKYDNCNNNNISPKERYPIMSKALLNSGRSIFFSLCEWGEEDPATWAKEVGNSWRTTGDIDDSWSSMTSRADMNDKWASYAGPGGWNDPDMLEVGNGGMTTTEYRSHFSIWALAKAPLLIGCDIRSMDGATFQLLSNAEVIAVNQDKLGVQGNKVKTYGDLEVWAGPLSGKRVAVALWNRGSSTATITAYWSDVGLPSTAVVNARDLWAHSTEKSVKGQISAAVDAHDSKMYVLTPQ
Outline: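 Fluorogenic read-out: 4-methylumbelliferone at Ex 365/Em 440 nm after NaOH/glycine stop (pH 10). Enzyme 2 nM, 4-MU-alpha-galactoside 80 uM, citrate buffer pH 4.5, 20 min RT; normalized to no-enzyme and enzyme controls.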

[10] = target: Alpha-galactosidase A (Homo sapiens) (UniProt P06280); assay: Counterscreen for Glucocerebrosidase Inhibitors: qHTS Assay for Human alpha-Galactosidase at pH 4.5 (AID 992)
Sequence of Alpha-galactosidase A (Homo sapiens) (P06280 whole entry, looked up): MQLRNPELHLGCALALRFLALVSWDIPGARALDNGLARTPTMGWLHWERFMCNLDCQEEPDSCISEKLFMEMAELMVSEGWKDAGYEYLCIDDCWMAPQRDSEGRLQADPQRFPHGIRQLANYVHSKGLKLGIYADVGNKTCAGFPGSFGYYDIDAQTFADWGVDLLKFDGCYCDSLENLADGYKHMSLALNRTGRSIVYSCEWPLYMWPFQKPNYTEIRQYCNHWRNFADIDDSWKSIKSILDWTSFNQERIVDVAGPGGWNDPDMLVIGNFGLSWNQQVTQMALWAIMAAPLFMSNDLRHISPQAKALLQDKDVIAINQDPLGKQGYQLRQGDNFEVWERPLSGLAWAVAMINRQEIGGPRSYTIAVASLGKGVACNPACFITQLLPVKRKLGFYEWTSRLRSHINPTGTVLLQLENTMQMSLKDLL
Outline: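 Steps: enzyme (2 nM final), then compound across 0.7 nM to 77 uM, then 80 uM fluorogenic galactopyranoside substrate; incubate 20 min at room temperature; quench at pH 10; measure fluorescence at 365/440 nm.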

[11] = target: alpha-glucosidase (Oryza sativa, rice) (UniProt Q653V4); assay: Counterscreen for Glucocerebrosidase Inhibitors: qHTS Assay for Rice alpha-Glucosidase at pH 5.0 (AID 997)
Outline: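 Endpoint fluorogenic assay at pH 5.0: compounds (0.7 nM to 77 uM) titrated against 4 nM rice enzyme and 400 uM 4-MU-alpha-glucoside for 20 min at room temperature; NaOH/glycine stop, read ex 365/em 440 nm, Hill-fitted AC50.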

[12] = target: Alpha-galactosidase (Coffea arabica) (UniProt Q42656); assay: Counterscreen for Glucocerebrosidase Inhibitors: qHTS Assay for Coffee Bean alpha-Galactosidase at pH 5.9 (AID 998)
Outline: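 Fluorogenic 4-MU substrate hydrolysis, 80 uM substrate and 2 nM coffee bean alpha-galactosidase, pH 5.9 citrate buffer, 20 min at room temperature, then NaOH/glycine stop. Titration 0.7 nM–77 uM, normalized to no-enzyme and enzyme controls, AC50 via Hill equation.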

[13] = target: DNA dC->dU-editing enzyme APOBEC-3G (Homo sapiens) (UniProt Q9HC16); assay: qHTS for inhibitors of Vif-A3G interactions: Validation (AID 588379)
Sequence of DNA dC->dU-editing enzyme APOBEC-3G (Homo sapiens) (Q9HC16 whole entry, looked up): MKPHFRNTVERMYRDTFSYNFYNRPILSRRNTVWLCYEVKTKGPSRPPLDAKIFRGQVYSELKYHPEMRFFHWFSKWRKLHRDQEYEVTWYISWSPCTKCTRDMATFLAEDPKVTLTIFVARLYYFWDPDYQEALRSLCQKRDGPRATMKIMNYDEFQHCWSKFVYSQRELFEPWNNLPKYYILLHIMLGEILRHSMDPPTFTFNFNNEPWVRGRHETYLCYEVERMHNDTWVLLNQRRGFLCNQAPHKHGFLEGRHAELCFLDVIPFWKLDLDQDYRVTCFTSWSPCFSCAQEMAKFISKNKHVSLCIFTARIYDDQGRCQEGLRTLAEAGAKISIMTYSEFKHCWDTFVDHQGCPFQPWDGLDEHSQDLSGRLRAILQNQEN
Outline: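 Yellow fluorescence (Ex 488, Em 500-530) of Vif-coexpressing HeLa A3G-eYFP cells, scanned by Acumen cytometer, reports blocked A3G degradation. Cells plated at 700/well overnight at 37 deg C before compound addition, then a further overnight compound incubation at 37 deg C.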

[14] = tested on: Zika virus NS2B-NS3 protease; assay: Primary screen GU AMC qHTS for Zika virus inhibitors (AID 1347154); also: nearly all actives have a fitted effect of over 70% in size
Outline: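 Fluorogenic AMC-substrate cleavage by noncovalent NS2B-NS3 protease complex (25 nM, pH 8.0 Tris buffer with Tween 20) followed for 15 minutes at room temperature (~20% conversion). Percent inhibition from ex340/em450 signal change, fitted by 4-parameter Hill equation.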

[15] = Confirmatory qHTS for small molecule stabilizers of the endoplasmic reticulum resident proteome: Secreted ER Calcium Modulated Protein (SERCaMP) assay (AID 1508628); also: series mostly up to about 76 µM; nearly all actives have a fitted effect of over 40% in size
Outline: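 GLuc-SERCaMP-expressing SH-SY5Y cells, pretreated 16 h with compound, are challenged with thapsigargin to empty ER calcium stores; after 4 h, coelenterazine is added directly to the medium and luminescence is imaged.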

[16] = Cell Viability qHTS for small molecule stabilizers of the endoplasmic reticulum resident proteome (AID 1508629); details: cell viability counter-screen, 100 nM thapsigargin for final 4 h;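 also: potency is read from the fitted curve at half-maximal effect; compound exposure about 46 h in total before the viability read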
[17] = Primary qHTS for small molecule stabilizers of the endoplasmic reticulum resident proteome: Secreted ER Calcium Modulated Protein (SERCaMP) assay (AID 1508630)
Outline: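 The SH-SY5Y reporter protocol was run at 3 concentrations up to 38.3 uM (primary) or 11 concentrations (follow-up): 16 h compound, 100 nM thapsigargin for 4 h, then extracellular luciferase luminescence.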

Structure (SMILES): CNc1ccc2oc(C[C@H]3O[C@]4(CC[C@H]3C)O[C@H]([C@H](C)C(=O)c3ccc[nH]3)[C@H](C)C[C@H]4C)nc2c1C(=O)O
- Potency [1]: > 46 µM
- Potency [2]: > 46 µM
- outcome [3]: inactive
- outcome [4]: inactive
- Potency [5]: 3.16 µM (active)
- Potency [6]: inactive
- outcome [7]: inactive
- outcome [8]: inactive
- outcome [9]: inactive
- outcome [10]: inactive
- outcome [11]: inactive
- outcome [12]: inactive
- Potency [13]: inactive
- Potency [14]: inactive
- Potency [15]: inactive
- Potency [16]: 8.91 µM (active)
- Potency [17]: inactive
